# In the supplement of paper PMC8728848:
# This is one part of a sample in which the strongest signals are shown more often than they occur.
# B1: CLEC9a (Mus musculus), Q8BRU4 (protein)
# chain: MHAEEIYTSLQWDIPTSEASQKCQSPSKCSGAWCVVTMISCVVCMGLLATSIFLGIKFFQVSSLVLEQQERLIQQDTALVNLTQWQRKYTLEYCQALLQRSLHSGSDCSPCPHNWIQNGKSCYYVFERWEMWNISKKSCLKEGASLFQIDSKEEMEFISSIGKLKGGNKYWVGVFQDGISGSWFWEDGSSPLSDLLPAERQRSAGQICGYLKDSTLISDKCDSWKYFICEKKAFGSCI
# Assays:
# Test in all cases: glycan array binding signal (z-score within array); higher = stronger binding
# Conditions in all cases: glycan notation: IUPAC condensed, linker removed
# [1] = target: Fuc(a1-2)Gal(b1-3)GalNAc
# Procedure, shortened: (§1)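 Glycan array data were curated from 3228 arrays in the Consortium for Functional Glycomics database and kept only where the protein sequence was available. Glycan names were converted to IUPAC-condensed notation, and columns mapping to the same glycan were averaged. The binding signal is a within-array Z-score, averaged across arrays of the same protein sequence at different concentrations or buffers and across linkers. Negative Z-scores can be read as non-binding.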
# [2] = target: Fuc(a1-2)Gal(b1-4)Glc6S
# Procedure, shortened: as §1
# [3] = target: Fuc(a1-2)Gal(b1-4)[Fuc(a1-3)]GlcNAc(b1-2)Man(a1-3)[Fuc(a1-2)Gal(b1-4)[Fuc(a1-3)]GlcNAc(b1-2)Man(a1-6)]Man(b1-4)GlcNAc(b1-4)GlcNAc
# Procedure, shortened: as §1
# [4] = target: Fuc(a1-2)[Gal(a1-3)]Gal(b1-3)GlcNAc(b1-2)Man(a1-3)[Fuc(a1-2)[Gal(a1-3)]Gal(b1-3)GlcNAc(b1-2)Man(a1-6)]Man(b1-4)GlcNAc(b1-4)GlcNAc
# Procedure, shortened: as §1
# [5] = target: Fuc(a1-2)[Gal(a1-3)]Gal(b1-4)Glc
# Procedure, shortened: as §1
# [6] = target: Gal(a1-3)Gal
# Procedure, shortened: as §1
# [7] = target: Gal(a1-4)Gal(b1-3)GlcNAc(b1-2)Man(a1-3)[Gal(a1-4)Gal(b1-3)GlcNAc(b1-2)Man(a1-6)]Man(b1-4)GlcNAc(b1-4)GlcNAc
# Procedure, shortened: as §1
# [8] = target: Gal(b1-3)GalNAc
# Procedure, shortened: as §1
# [9] = target: Gal(b1-3)GlcNAc(b1-2)Man(a1-3)[Gal(b1-3)GlcNAc(b1-2)Man(a1-6)]Man(b1-4)GlcNAc(b1-4)GlcNAc
# Procedure, shortened: as §1
# [10] = target: Gal(b1-3)GlcNAc(b1-3)Gal(b1-4)GlcNAc
# Procedure, shortened: as §1
# [11] = target: Gal(b1-3)[Neu5Ac(b2-6)]GalNAc
# Procedure, shortened: as §1
# [12] = target: Gal(b1-4)Glc
# Procedure, shortened: as §1
# [13] = target: Gal(b1-4)GlcNAc(b1-3)[Gal(b1-4)GlcNAc(b1-6)]Gal(b1-4)GlcNAc
# Procedure, shortened: as §1
# [14] = target: Gal(b1-4)GlcNAc(b1-3)[Gal(b1-4)GlcNAc(b1-6)]GalNAc
# Procedure, shortened: as §1
# [15] = target: Gal4S(b1-4)GlcNAc
# Procedure, shortened: as §1
# [16] = target: Gal4S6S(b1-4)GlcNAc
# Procedure, shortened: as §1
# [17] = target: GalNAc(b1-3)Gal
# Procedure, shortened: as §1
# [18] = target: Glc(a1-6)Glc(a1-6)Glc
# Procedure, shortened: as §1
# [19] = target: Glc(b1-6)Glc
# Procedure, shortened: as §1
# [20] = target: GlcNAc(a1-4)Gal(b1-4)GlcNAc(b1-3)Gal(b1-4)[Fuc(a1-3)]GlcNAc(b1-3)Gal(b1-4)[Fuc(a1-3)]GlcNAc
# Procedure, shortened: as §1
# [21] = target: GlcNAc(b1-2)[GlcNAc(b1-4)]Man(a1-3)[GlcNAc(b1-2)Man(a1-6)]Man(b1-4)GlcNAc(b1-4)GlcNAc
# Procedure, shortened: as §1
# [22] = target: GlcNAc(b1-3)[GlcNAc(b1-6)]Gal(b1-4)GlcNAc
# Procedure, shortened: as §1
# [23] = target: GlcNAc(b1-4)Gal(b1-4)GlcNAc
# Procedure, shortened: as §1
# [24] = target: GlcNAc(b1-4)GlcNAc(b1-4)GlcNAc
# Procedure, shortened: as §1
# [25] = target: Neu5Ac(a2-3)Gal(b1-3)[Fuc(a1-4)]GlcNAc
# Procedure, shortened: as §1
# [26] = target: Neu5Ac(a2-3)Gal(b1-4)GlcNAc(b1-2)Man(a1-3)[GlcNAc(b1-2)Man(b1-4)GlcNAc(b1-2)Man(a1-6)]Man(b1-4)GlcNAc(b1-4)GlcNAc
# Procedure, shortened: as §1
# [27] = target: Neu5Ac(a2-3)Gal(b1-4)GlcNAc(b1-6)[Neu5Ac(a2-3)Gal(b1-3)]GalNAc
# Procedure, shortened: as §1
# [28] = target: Neu5Ac(a2-3)Gal(b1-4)[Fuc(a1-3)]GlcNAc(b1-3)Gal
# Procedure, shortened: as §1
# [29] = target: Neu5Ac(a2-3)Gal(b1-4)[Fuc(a1-3)]GlcNAc(b1-6)[Neu5Ac(a2-3)Gal(b1-3)]GalNAc
# Procedure, shortened: as §1
# [30] = target: Neu5Ac(a2-3)Gal(b1-4)[Fuc(a1-3)]GlcNAc6S
# Procedure, shortened: as §1
# [31] = target: Neu5Ac(a2-3)GalNAc
# Procedure, shortened: as §1
# [32] = target: Neu5Ac(a2-6)Gal(b1-4)Glc
# Procedure, shortened: as §1
# [33] = target: Neu5Ac(a2-6)Gal(b1-4)GlcNAc(b1-2)Man(a1-3)[GlcNAc(b1-2)Man(a1-6)]Man(b1-4)GlcNAc(b1-4)GlcNAc
# Procedure, shortened: as §1
# [34] = target: Neu5Ac(a2-8)Neu5Ac(a2-3)[GalNAc(b1-4)]Gal(b1-4)Glc
# Procedure, shortened: as §1
# [35] = target: Neu5Ac(a2-8)Neu5Ac(a2-8)Neu5Ac(a2-8)Neu5Ac(a2-3)[GalNAc(b1-4)]Gal(b1-4)Glc
# Procedure, shortened: as §1
# [36] = target: Neu5Gc(a2-3)Gal(b1-3)[Fuc(a1-4)]GlcNAc
# Procedure, shortened: as §1
# [37] = target: Neu5Gc(a2-6)GalNAc
# Procedure, shortened: as §1
binder,measurement,setting,value
B1,glycan array binding signal (z-score),[1],0.078
same,glycan array binding signal (z-score),[2],0.626
same,glycan array binding signal (z-score),[3],2.21
same,glycan array binding signal (z-score),[4],3.03
same,glycan array binding signal (z-score),[5],1.11
same,glycan array binding signal (z-score),[6],1.37
same,glycan array binding signal (z-score),[7],3.35
same,glycan array binding signal (z-score),[8],-0.657
same,glycan array binding signal (z-score),[9],1.97
same,glycan array binding signal (z-score),[10],1.18
same,glycan array binding signal (z-score),[11],1.89
same,glycan array binding signal (z-score),[12],-0.825
same,glycan array binding signal (z-score),[13],0.779
same,glycan array binding signal (z-score),[14],1.87
same,glycan array binding signal (z-score),[15],1.88
same,glycan array binding signal (z-score),[16],-1.4
same,glycan array binding signal (z-score),[17],0.273
same,glycan array binding signal (z-score),[18],-0.171
same,glycan array binding signal (z-score),[19],0.001
same,glycan array binding signal (z-score),[20],0.915
same,glycan array binding signal (z-score),[21],4.01
same,glycan array binding signal (z-score),[22],-1.89
same,glycan array binding signal (z-score),[23],0.714
same,glycan array binding signal (z-score),[24],2.95
same,glycan array binding signal (z-score),[25],-0.871
same,glycan array binding signal (z-score),[26],2.01
same,glycan array binding signal (z-score),[27],-0.1
same,glycan array binding signal (z-score),[28],-1.7
same,glycan array binding signal (z-score),[29],1.35
same,glycan array binding signal (z-score),[30],-0.627
same,glycan array binding signal (z-score),[31],-1.07
same,glycan array binding signal (z-score),[32],0.132
same,glycan array binding signal (z-score),[33],-0.365
same,glycan array binding signal (z-score),[34],0.872
same,glycan array binding signal (z-score),[35],2.43
same,glycan array binding signal (z-score),[36],-0.987
same,glycan array binding signal (z-score),[37],-0.83
